# Bioassay records: PubChem BioAssay, NMMLSC
# Sampled rows, rich in hits. Any-hit rate of the full collection: about 0.78%.
# RGS7-Gao: regulators of human RGS7-Galphao interaction. P09471. Multiplexed bead flow cytometry, RGS7-Galphao binding; actives lie on both sides. binding response (% of control), % at 10 µM. 220,000 compounds, 0.35% hits; in the data active means binding response below about 49% or above about 150%; inconclusive means no clear call, values can overlap the other calls; inactive means in between;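 further: fluorescent Galphao held in activated GDP-AlF4 state binding bead-coupled RGS7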
# Target sequence (P09471 whole entry, looked up): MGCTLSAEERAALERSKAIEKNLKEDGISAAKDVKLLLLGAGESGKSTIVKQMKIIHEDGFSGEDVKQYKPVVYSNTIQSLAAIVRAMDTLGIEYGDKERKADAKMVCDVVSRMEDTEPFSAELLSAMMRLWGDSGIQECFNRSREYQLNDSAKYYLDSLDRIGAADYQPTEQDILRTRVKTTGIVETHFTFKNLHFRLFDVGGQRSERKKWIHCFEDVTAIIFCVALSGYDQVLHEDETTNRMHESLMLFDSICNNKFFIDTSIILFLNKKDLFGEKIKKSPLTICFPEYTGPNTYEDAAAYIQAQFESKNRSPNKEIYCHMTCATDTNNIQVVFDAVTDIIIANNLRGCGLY
# RGS4-Gao reg: human RGS4-Galphao interaction regulation; binding response (% of control), % at 10 µM; 220,000 compounds, 0.33% hits; Multiplexed bead flow cytometry, RGS4-Galphao binding; actives lie on both sides; P09471; in the data active means binding response below about 49% or above about 150%; inactive means in between;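 further: fluorescent Galphao activated with aluminum fluoride binding bead-coupled RGS4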
# RGS16-Gao: modulates binding between human RGS16 and Galphao. O15492+P09471. AID 1441. binding response (% of control), % at 10 µM. bead-based flow cytometry RGS16-Galphao binding, fluorescence; actives lie on both sides. 220,000 compounds, 0.38% hits;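 further: Galphao activated by GDP with aluminum fluoride before binding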
# RGS8-Gao reg: regulators of human RGS8-Galphao interaction. multiplexed bead flow cytometry, RGS8-Galphao binding; actives lie on both sides. 220,000 compounds, 0.34% hits. response (percent of control binding), % at 10 µM. AID 1423; in the data active means response below about 60% or above about 140%; inactive means in between;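 further: Galphao activated as the GDP aluminium fluoride complex binding bead-coupled RGS8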
# RGS4-Gao HTS: regulators of human RGS4-Galphao interaction; RGS4–Galpha-o binding response, % at 10 µM; multiplexed bead flow cytometry, RGS–Galpha-o binding; 1,600 compounds, 99% hits; shares compounds with RGS16-Gao;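 further: fluorescently labeled Galpha-o bound to GDP with aluminium fluoride binding biotinylated RGS beads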
# Biotin-avidin: counter-screen: compounds disrupting biotin binding to avidin beads; streptavidin beads, fluorescein-biotin binding, flow cytometry; inhibition, % at 10 µM; shares compounds with RGS16-Gao; 1,700 tested, under 10 active;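 active means inhibition above 50%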;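 further: median green fluorescence of gated singlet beads compared with DMSO control wells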
# RGS8-Gao confirm: confirmation of regulators of human RGS8-Galphao interaction. AID 1836. shares compounds with RGS16-Gao. bead-based flow cytometry RGS8-Galphao binding, fluorescence; actives lie on both sides. binding response (% of control), % at 10 µM. 1,700 compounds, 3% hits; in the data active means binding response below about 72% or above about 130%; inactive means in between;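 further: Galphao activated as GDP AlF4 complex before binding bead RGS8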
# RGS7-Gao confirm: confirmation of regulators of human RGS7-Galphao interaction; shares compounds with RGS16-Gao; bead-based flow cytometry RGS7-Galphao binding; actives lie on both sides; response (percent of control binding), % at 10 µM; 1,700 compounds, 7.8% hits; AID 1837; in the data active means response below about 75% or above about 130%; inactive means in between;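 further: fluorescent Galphao activated with GDP and aluminum fluoride binding bead-coupled RGS7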
# RGS16-Gao conf: confirmation of regulators of human RGS16-Galphao interaction | shares compounds with RGS16-Gao | bead-based flow cytometry, RGS16-Galphao binding; actives lie on both sides | response (% of control binding), % at 10 µM | 1,700 compounds, 4% hits | AID 1838; in the data active means response below about 74% or above about 130%; inactive means in between;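 further: Galphao activated as the GDP aluminium fluoride complex binding bead-coupled RGS16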
# RGS4-Gao single: RGS4-Galphao interaction regulation, single point confirmation; AID 1840; shares compounds with RGS16-Gao; RGS4-Galphao binding, multiplexed bead flow cytometry; actives lie on both sides; binding response (% of control), % at 10 µM; 1,700 compounds, 4% hits; in the data active means binding response below about 74% or above about 130%; inactive means in between
# RGS19-Gao single: confirmation of regulators of human RGS19-Galphao interaction; 1,700 compounds, 5% hits; bead-based flow cytometry RGS19-Galphao binding; actives lie on both sides; response (percent of control binding), % at 10 µM; shares compounds with RGS16-Gao; AID 1841; in the data active means response below about 50% or above about 160%; inactive means in between
# A number is an active result; - = inactive; ? = inconclusive; . = not tested or not shown; ! = not active in a repeat; [ ] = another dose, or the depositor's remark. Unless noted, how the calls were made is not given here.
SMILES,RGS7-Gao,RGS4-Gao reg,RGS16-Gao,RGS8-Gao reg,RGS4-Gao HTS,Biotin-avidin,RGS8-Gao confirm,RGS7-Gao confirm,RGS16-Gao conf,RGS4-Gao single,RGS19-Gao single
CCNC(=O)c1cc2ccccc2o1,14.7,10.4,11.2,16.5,.,-,-,-,-,-,-
CCOC(=O)Cc1csc(NC(=O)CSc2nnc(-c3ccc(F)cc3)o2)n1,-,-,-13,-,61,-,-,68,-,-,-
C#Cc1ccc([C@@H]2C=C(C(=O)Nc3ccccc3)O[C@H](OCC)[C@H]2CCCO)cc1,12,22,11,17,.,-,-,-,-,-,-
O=c1oc2ccccc2c(N2CCCC2)c1[N+](=O)[O-],157[activator],157[activator],180[activator],161[activator],.,-,-,-,-,-,-
CC1(C)Cc2cccc(OCC(=O)Nc3cc(C(F)(F)F)ccc3N3CCOCC3)c2O1,226[activator],-,-,-,118,-,-,-,-,-,-
CCOc1ccc(C2NC(=O)NC(C)=C2C(=O)OC)cc1C (stereo not drawn),.,.,.,.,.,-,-,-,-,-,-
Cc1cccc(C)c1OCC(O)CNC(C)C (stereo not drawn),-,-,-,-,.,.,.,.,.,.,.
Cc1cc(O)ccc1N1C(=O)c2cccc3cc([N+](=O)[O-])cc(c23)C1=O,-,-,-,-,.,.,.,.,.,.,.
CCOC(=O)C1CCCN(c2c(N3CCN(c4cccc(Cl)c4)CC3)c(=O)c2=O)C1 (stereo not drawn),18,29,16,30,.,-,-,-,-,-,-
O=S(=O)(O)c1nc2ccccc2n1Cc1ccccc1,-,-,-,-,.,.,.,.,.,.,.
O=C(/C=C/c1ccc2c(c1)OCO2)Nc1nc(-c2ccc(F)cc2)cs1,-,-,183.5[activator],-,82.0,-,-,-,-,-,-
CCOc1ccccc1/C=N/NC(=O)c1cccc(S(=O)(=O)N(CC)CC)c1,-,-,-,-,.,.,.,.,.,.,.
CCC(=O)N1c2ccccc2NC2=C(C(=O)CC(c3ccco3)C2)C1c1ccco1 (stereo not drawn),-,-,-,-,.,.,.,.,.,.,.
Cc1[nH]cnc1CSCc1ccc(Cl)cc1,-,-,192[activator],147[activator],134,-,-,-,-,-,-
CC1CCN(S(=O)(=O)c2cccc(C(=O)Oc3ccc([N+](=O)[O-])cc3)c2)CC1,-,-,24.0,-,96.7,-,-,-,-,-,-
O=c1c2ccccc2nnn1CCN1CCOCC1,-,-,-,-,.,.,.,.,.,.,.
Cn1c(-c2cccc(Br)c2)cnc1NCc1cccnc1,-,-,-,-,.,.,.,.,.,.,.
C#CCOCCOCCOCCNc1nc(N2CCN(C(=O)C([C@@H](C)CC)n3cc(C(N)CC(C)C)nn3)CC2)nc(N2CCN(C(=O)[C@H](CCC(=O)O)n3cc(C(N)CC(C)C)nn3)CC2)n1 (stereo partly drawn),-,-,-,-,.,.,.,.,.,.,.
Cc1cc(C(=O)CSc2nnc(-c3cccnc3)n2-c2ccccc2F)c(C)n1C,5.0!,6.8!,-0.8!,11!,.,-,-,-,-,-,-
Cc1cc(Cl)ccc1N(CC(=O)NCCSCc1ccco1)S(C)(=O)=O,-,-,-,-,.,.,.,.,.,.,.
CCn1cc(CCC(=O)O)c(C)n1,-,-,-,146[activator],142,-,-,-,-,-,-
O=C(Nc1nc(-c2ccccc2)c(C(=O)c2ccccc2)s1)c1ccc(S(=O)(=O)N2CCCC2)cc1,381[activator],297[activator],349[activator],-,.,-,-,-,-,-,-
O=C(CSc1nnc(-c2cnccn2)n1Cc1ccco1)c1ccc2ccccc2c1,25,29,19,22,.,-,-,-,-,-,-
